Results on eight compounds are retold here after PubChem BioAssay (NCI).

Holding throughout (assay): NCI-60 one-dose screen, 48 h (100 = growth as untreated, 0 = no growth, -100 = all killed)
Settings in all cases: 10 µM unless noted

For assay [1], the system named is HCT-15 colon.
The subject of assay [2] is HT29 colon.
The subject of assay [3] is SNB-75 CNS.
The subject of assay [4] is SNB-19 CNS.
For assay [5], the system named is U251 CNS.
The test system of assay [6] is PC-3 prostate.
The test system of assay [7] is SK-MEL-5 melanoma.
Assay [8] has as its system UACC-62 melanoma.
Assay [9] concerns LOX IMVI melanoma.
For assay [10], the system named is SK-MEL-28 melanoma.
Assay [11] deals with SK-MEL-2 melanoma.
Assay [12] has as its system EKVX NSCLC.
For assay [13], the system named is SN12C renal.
Assay [14] concerns UO-31 renal.
Assay [15] has as its system TK-10 renal.
Assay [16] has as its system ACHN renal.
Assay [17] concerns CAKI-1 renal.
The test system of assay [18] is A498 renal.
Assay [19] concerns CCRF-CEM leukemia.
The test system of assay [20] is MOLT-4 leukemia.

The panel holds about 83,000 compounds, 20% with a hit somewhere; the sample as a whole holds those more often.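 Single-concentration screen, 48 h exposure, 96-well plates. Endpoint: percent growth. Below 10 = active.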 A number with no mark means an inactive call. Active and inactive are the calls of the source.

`CS(=O)(=O)C1=CN(CCO)C(=O)N2CCCN=C12`: the growth in assay [1] is 107%; in assay [2] it was 107%; in assay [3], 94.5%; in assay [4], 99.2%; in assay [5], 103%; in [6], 98.8%. Moreover, the growth is 97.7% in assay [7]; 102% in assay [8]; 101% in assay [9]; 104% in assay [10]; 111% in assay [11]; 100% in assay [12]. In addition, the growth in assay [13] was 99.7%; in assay [14], 78%; in assay [15], 109%; in [16] it was 103%; in assay [17], 98%; in assay [18] it was 88%. The figures for the growth in [19] and in [20] were 114% and 106%, respectively.

As to `COc1ccc(Cc2cc(-c3ccccc3)nn(Cc3ccccc3)c2=O)cc1OC`, the growth in assay [1] is 28.7%; in assay [2], 29.1%; in assay [3] it was 58.3%; in assay [4] it was 46.5%; in assay [5], 32.7%; in [6], 20.8%. The growth in assay [7] is -3.54% (active); in assay [8] it was 30.6%; in assay [9] it was 48.4%; in assay [10], 59.3%; in assay [11] it was 36.1%; in assay [12] it was 14.4%. In addition, the growth in [13] is 20.2%; in assay [14], 14.7%; in assay [15] it was 49.8%; in assay [16], 27.1%; in assay [17], 46.3%; in assay [18], -16.9% (active). In addition, the growth in [19] was 43%; in [20], 9.1% (active).

On to `C=CCn1c(SCC(=O)NCc2cc(C)c(O)c(C)c2)nc2ccc(Cl)cc2c1=O`, for which the growth in [1] is 95.6%; in assay [2] it was 102%; in assay [3], 67.5%; in assay [4] it was 99.7%; in [5] it was 102%; in assay [6], 96.1%. In addition, the growth in assay [7] was 93.2%; in [8], 81.9%; in [9], 100%; in assay [10] it was 109%; in assay [11], 101%; in assay [12], 111%. Also, the growth is 107% in assay [13]; 74.6% in [14]; 113% in assay [15]; 98.9% in assay [16]; 112% in assay [17]; 106% in [18]. The growth is 86.3% in assay [19] and 81.6% in assay [20].

Consider `O=Nc1c(-c2c(O)[nH]c3ncccc23)[nH]c2ccccc12`, for which the growth in [1] was 33.9%; in [2], 102%; in assay [3], 31.2%; in assay [4] it was 96.4%; in [5], 67.3%; in [6], 67.7%. The growth is 72.3% in assay [7]; 56.7% in [8]; 44.5% in assay [9]; 75.3% in assay [10]; 14.7% in assay [11]; 35.5% in [12]. Besides, the growth was 72.8% in assay [13]; 10.6% in assay [14]; 40.3% in assay [15]; 22.6% in [16]; 12.4% in [17]; -11.7% (active) in [18]. For the same compound, the growth in assay [19] was 64.8%; in [20], 40.8%.

On to `CCc1ccc(Oc2cn[nH]c2-c2ccc(OCCc3ccc(F)cc3)cc2O)cc1`, for which the growth is 74.3% in [1]; 42.4% in assay [2]; 79% in [3]; 108% in [4]; 53.5% in [5]; 72.2% in assay [6]. In addition, the growth was 97.5% in assay [7]; 88.6% in [8]; 86.8% in [9]; 87.3% in [10]; 90.1% in assay [11]; 87.9% in assay [12]. Also, the growth in assay [13] was 95.3%; in [14] it was 81.7%; in assay [15], 66.8%; in assay [16], 94%; in [17] it was 100%; in assay [18], 105%. Further, the values for the growth in assay [19] and in assay [20] were 95.6% and 84.4%, respectively.

Consider `O=C1Nc2ccc(I)cc2C1=O`, for which the growth was 101% in assay [1]; 93.8% in assay [2]; 79.8% in assay [3]; 98.3% in assay [4]; 93.8% in assay [5]; 86.7% in [6]. For the same compound, the growth in assay [7] was 101%; in [8] it was 92.3%; in assay [9], 75.8%; in assay [10], 104%; in assay [11], 85.4%; in assay [12], 102%. Further, the growth in assay [13] is 98%; in [14] it was 77.9%; in [15], 140%; in [16], 103%; in assay [17], 64.5%; in [18], 122%. Besides, the growth in [19] is 119%; in assay [20] it was 102%.

For the compound `O=C(O)c1[nH]c(=O)[nH]c(=O)c1[N+](=O)[O-]`, the growth in assay [1] is 98.8%; in assay [2], 129%; in [3] it was 93.4%; in [4] it was 110%; in assay [5], 104%; in [6], 96.7%. Besides, the growth in assay [7] is 110%; in assay [8] it was 106%; in assay [9] it was 105%; in assay [10] it was 121%; in assay [11] it was 158%; in assay [12], 119%. Besides, the growth in [13] was 108%; in assay [14], 96.3%; in [15], 119%; in assay [16], 102%; in assay [17] it was 95.2%; in assay [18], 118%. In addition, the growth is 113% in assay [19] and 77.4% in [20].

For the compound `OCc1cccc(-c2ccc3ncc(-c4nc(NC5CC5)ncc4F)n3c2)c1`, the growth in assay [1] is 1.06% (active); in assay [2], 4.87% (active); in assay [3], -40.8% (active); in assay [4], -0.451% (active); in assay [5] it was -3.8% (active); in assay [6], -10.3% (active). For the same compound, the growth was -77.2% (active) in assay [7]; -84.4% (active) in assay [8]; -1.7% (active) in assay [9]; -45.5% (active) in [10]; -55.4% (active) in assay [11]; 2.69% (active) in [12]. The growth was -15.4% (active) in assay [13]; -14.1% (active) in assay [14]; 13.5% in assay [15]; -13.2% (active) in assay [16]; 1.44% (active) in [17]; -47.8% (active) in assay [18]. Moreover, the growth is -2% (active) in assay [19] and -27.8% (active) in assay [20].
